Experiment [1] can be described thus: Primary qHTS for inhibitors of nuclear receptor binding SET domain protein 2 (NSD2) in an isogenic RCH-ACV NSD2 p.E1099K mutant (9B) (AID 1645876). Further: nearly all actives have a fitted effect of over 70% in size. Further: potency means the concentration at half of the fitted maximal effect.
The nature of experiment [2]: Primary qHTS for inhibitors of nuclear receptor binding SET domain protein 2 (NSD2) in an RCH-ACV wild type WT cells (2C) (AID 1645877; further: nearly all actives have a fitted effect of over 70% in size; further: potency means the concentration at half of the fitted maximal effect). (Quantitative high-throughput screening tests each substance at several concentrations.)
Experiment [3] has as its target Metallo-beta-lactamase type 2 (Klebsiella pneumoniae) (UniProt C7C422). Description: qHTS to identify inhibitors of the New Delhi Metallo-beta-lactamase (NDM): assay validation screen against the NCATS LOPAC Collection (AID 1794843).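 Further: nitrocefin turnover by NDM-1 measured as 485 nm absorbance at plateau; series mostly up to about 38 µM.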 The procedure, abridged:
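Enzyme 2 nM final, 50 mM HEPES pH 7.0, 1 uM ZnSO4, 0.01% Tween20; cpds in DMSO, preincub w/ enzyme; + nitrocefin (50 uM stock); A485 at plateau; no-enzyme column as blank.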

In experiment [4] the target is Phospholipid hydroperoxide glutathione peroxidase GPX4 (Homo sapiens) (UniProt P36969). Description: Primary qHTS Assay for Inhibitors of Recombinant Selenoprotein Glutathione Peroxidase 4 (GPX4) (AID 1845192). Further: nearly all actives have a fitted effect of over 65% in size. The procedure, abridged: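 GR-coupled readout: 100 nM GR, 1 mM GSH, 0.5 mM NADPH; NADPH fluorescence (ex 340/em 450 nm) read at t=0 and after 15 min RT. GPX4 200 nM, preincubated 30 min with compound; substrate 0.5 mM CHP.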

Experiment [5] addresses Glutathione peroxidase 1 (Homo sapiens) (UniProt P07203). Description: Primary qHTS Assay for Inhibitors of Recombinant Selenoprotein Glutathione Peroxidase 1 (GPX1) (AID 1845191). Further: nearly all actives have a fitted effect of over 65% in size. The essentials: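 Recombinant GPX1 (10 nM final) was preincubated with compound for 30 min at room temperature, then reacted with 1 mM GSH, 0.5 mM CHP, 0.5 mM NADPH and 100 nM glutathione reductase; NADPH fluorescence (340/450 nm) was read at 0 and 15 min.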

Experiment [6] addresses Rap guanine nucleotide exchange factor 3 (Homo sapiens) (UniProt O95398). Description: Confirmatory qHTS for antagonist of cAMP-regulated guanine nucleotide exchange factor 3 (EPAC1) (AID 1645880). Further: nearly all actives have a fitted effect of over 55% in size. The procedure, abridged: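 Nucleotide exchange uses 100 nM EPAC1, 250 nM RAP1B-BODIPY-GDP and 50 uM GDP, with compounds in a concentration-titration series. After 5 min at room temperature, fluorescence (480 nm ex/540 nm em) is read every 5 min for 30 min. Data are normalized to control ATA and DMSO.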

Experiment [7] shares this target. Description: Confirmatory qHTS for agonist of cAMP-regulated guanine nucleotide exchange factor 3 (EPAC1) (AID 1645881).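 Further: EPAC1 catalysed release of BODIPY-GDP from Rap1B seen as fluorescence loss; nearly all actives have a fitted effect of over 75% in size.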
Experiment [8] concerns the target Rap guanine nucleotide exchange factor 4 (Homo sapiens) (UniProt Q8WZA2). Description: Confirmatory qHTS for agonist of cAMP-regulated guanine nucleotide exchange factor 4 (EPAC2) (AID 1645884).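 Further: nucleotide exchange releases bodipy-GDP from Rap1 and this lowers its fluorescence; nearly all actives have a fitted effect of over 65% in size.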
Experiment [9] has the same target. Description: Confirmatory qHTS for antagonist of cAMP-regulated guanine nucleotide exchange factor 4 (EPAC2) (AID 1645885). Further: potency means the concentration at half of the fitted maximal effect; nearly all actives have a fitted effect of over 25% in size.

Values joined by “and” are separate entries in the source; they are usually repeats but may differ in a detail not shown here. Identical values can stand only once. Results filed as inconclusive are left out. Active and inactive are the calls of the source. The call rests on the fitted dose curve; in most records, active means well fitted curve in the direction sought with a large enough effect; inconclusive means small, poorly fitted or top-dose-only effect, or another doubt; inactive means no such curve, though single readings can be large; an effect the other way counts as inactive or inconclusive.

Glutathione peroxidase 1 (Homo sapiens), sequence (P07203 whole entry, looked up): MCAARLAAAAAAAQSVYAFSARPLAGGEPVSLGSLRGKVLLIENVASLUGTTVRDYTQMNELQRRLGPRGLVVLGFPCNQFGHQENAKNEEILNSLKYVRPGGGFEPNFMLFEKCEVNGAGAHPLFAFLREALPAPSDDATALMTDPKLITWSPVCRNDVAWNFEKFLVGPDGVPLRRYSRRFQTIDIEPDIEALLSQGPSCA
Rap guanine nucleotide exchange factor 3 (Homo sapiens), sequence (O95398 whole entry, looked up): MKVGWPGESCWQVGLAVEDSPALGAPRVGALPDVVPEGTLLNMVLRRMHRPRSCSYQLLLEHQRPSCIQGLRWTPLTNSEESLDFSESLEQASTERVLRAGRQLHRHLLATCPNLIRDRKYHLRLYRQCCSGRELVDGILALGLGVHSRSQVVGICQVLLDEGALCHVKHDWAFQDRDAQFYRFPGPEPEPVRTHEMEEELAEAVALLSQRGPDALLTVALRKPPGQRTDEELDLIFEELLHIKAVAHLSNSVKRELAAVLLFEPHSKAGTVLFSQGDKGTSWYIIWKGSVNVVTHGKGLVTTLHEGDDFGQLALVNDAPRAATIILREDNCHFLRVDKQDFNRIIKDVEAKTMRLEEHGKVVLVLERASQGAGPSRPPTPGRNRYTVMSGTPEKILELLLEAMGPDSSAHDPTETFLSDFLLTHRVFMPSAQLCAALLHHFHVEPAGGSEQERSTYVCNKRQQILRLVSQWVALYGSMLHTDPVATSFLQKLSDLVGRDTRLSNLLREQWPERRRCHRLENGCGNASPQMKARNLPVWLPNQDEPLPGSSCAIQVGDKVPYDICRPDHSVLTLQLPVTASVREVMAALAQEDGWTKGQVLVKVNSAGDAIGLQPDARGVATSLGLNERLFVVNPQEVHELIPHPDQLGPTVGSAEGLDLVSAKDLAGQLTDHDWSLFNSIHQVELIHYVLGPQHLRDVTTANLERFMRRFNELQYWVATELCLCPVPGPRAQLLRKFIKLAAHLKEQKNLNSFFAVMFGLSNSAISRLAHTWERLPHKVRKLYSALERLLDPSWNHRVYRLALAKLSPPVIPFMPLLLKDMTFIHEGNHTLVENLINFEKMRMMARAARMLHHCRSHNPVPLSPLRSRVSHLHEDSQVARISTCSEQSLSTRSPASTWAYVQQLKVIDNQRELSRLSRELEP
Phospholipid hydroperoxide glutathione peroxidase GPX4 (Homo sapiens), sequence (P36969 whole entry, looked up): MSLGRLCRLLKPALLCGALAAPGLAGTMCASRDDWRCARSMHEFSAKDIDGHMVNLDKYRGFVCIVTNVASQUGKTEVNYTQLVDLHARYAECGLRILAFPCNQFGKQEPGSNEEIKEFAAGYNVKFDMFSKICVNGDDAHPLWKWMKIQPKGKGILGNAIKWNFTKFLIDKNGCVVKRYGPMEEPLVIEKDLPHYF
Rap guanine nucleotide exchange factor 4 (Homo sapiens), sequence (Q8WZA2 whole entry, looked up): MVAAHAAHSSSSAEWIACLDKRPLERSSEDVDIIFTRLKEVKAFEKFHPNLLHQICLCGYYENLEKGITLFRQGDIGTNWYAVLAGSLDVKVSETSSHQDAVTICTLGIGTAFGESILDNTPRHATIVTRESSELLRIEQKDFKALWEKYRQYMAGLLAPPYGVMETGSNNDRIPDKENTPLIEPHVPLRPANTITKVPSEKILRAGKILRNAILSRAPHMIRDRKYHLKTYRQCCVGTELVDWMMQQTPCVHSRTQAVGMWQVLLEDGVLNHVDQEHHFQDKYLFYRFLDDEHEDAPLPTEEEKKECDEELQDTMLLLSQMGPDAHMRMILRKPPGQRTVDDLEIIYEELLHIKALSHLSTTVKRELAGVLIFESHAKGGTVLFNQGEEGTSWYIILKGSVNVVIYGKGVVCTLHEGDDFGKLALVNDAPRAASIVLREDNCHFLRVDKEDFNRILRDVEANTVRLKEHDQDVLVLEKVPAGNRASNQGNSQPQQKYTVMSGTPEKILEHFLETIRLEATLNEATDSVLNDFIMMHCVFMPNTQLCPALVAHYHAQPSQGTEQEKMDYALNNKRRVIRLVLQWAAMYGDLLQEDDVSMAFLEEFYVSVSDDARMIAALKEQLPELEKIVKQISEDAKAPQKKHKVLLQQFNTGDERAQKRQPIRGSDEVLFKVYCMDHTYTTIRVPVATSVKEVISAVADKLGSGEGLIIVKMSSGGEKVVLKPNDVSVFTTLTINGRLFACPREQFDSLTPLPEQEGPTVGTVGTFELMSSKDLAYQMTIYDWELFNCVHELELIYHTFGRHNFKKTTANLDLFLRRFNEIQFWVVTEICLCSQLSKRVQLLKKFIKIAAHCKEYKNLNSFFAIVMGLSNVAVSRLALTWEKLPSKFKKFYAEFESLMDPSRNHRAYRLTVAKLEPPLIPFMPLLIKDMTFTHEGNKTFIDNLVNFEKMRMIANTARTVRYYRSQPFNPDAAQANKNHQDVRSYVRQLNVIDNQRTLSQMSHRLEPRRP
Metallo-beta-lactamase type 2 (Klebsiella pneumoniae), sequence (C7C422 whole entry, looked up): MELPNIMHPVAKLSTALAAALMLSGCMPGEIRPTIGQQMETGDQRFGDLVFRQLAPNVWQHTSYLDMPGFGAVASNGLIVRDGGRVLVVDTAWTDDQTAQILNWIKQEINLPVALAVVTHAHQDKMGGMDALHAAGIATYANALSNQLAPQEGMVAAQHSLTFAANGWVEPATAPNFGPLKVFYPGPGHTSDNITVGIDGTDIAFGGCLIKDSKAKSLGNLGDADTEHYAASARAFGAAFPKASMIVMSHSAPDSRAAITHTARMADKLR

Regarding `CC(C)(C)NC[C@H](O)COc1nsnc1N1CCOCC1`, the Potency entry in experiment [1], in [2] and in experiment [4] was “inactive” in each case. Moreover, in experiment [3], the outcome was inactive.
Consider `C#C[C@]1(O)CC[C@H]2[C@@H]3CCC4=CC(=O)CC[C@@H]4[C@H]3CC[C@@]21CC`, for which the Potency entry in experiment [1], in [2], in experiment [5] and in [4] was “inactive” in each case.
With `OCCOCCN1CCN(C2=Nc3ccccc3Sc3ccccc32)CC1`, the Potency entry in experiment [1], in [2], in experiment [5] and in [4] was “inactive” in each case.
Consider `c1ccc(CC2=NCCN2)cc1`, for which the Potency in experiment [1] is 8.41 µM (active); in experiment [2], 5.31 µM (active). For the same compound, the Potency result in experiment [5] and in experiment [4] was “inactive” throughout.
Take `CCC1Nc2cc(Cl)c(S(N)(=O)=O)cc2S(=O)(=O)N1` (configuration not stated): the Potency result in experiment [1], in experiment [2], in [5] and in experiment [4] was “inactive” throughout.
Consider `O=C(O)CCC(=O)Nc1ccc(S(=O)(=O)Nc2nccs2)cc1`, for which the Potency result in experiment [1], in experiment [2] and in experiment [5] was “inactive” in each case.
Consider `CCOC(=O)[C@H](CCc1ccccc1)N[C@@H](C)C(=O)N1[C@H](C(=O)O)C[C@@H]2CCC[C@@H]21`, for which the Potency entry in experiment [1], in experiment [2] and in experiment [5] was “inactive” in each case.
As to `NC(=O)C1(N2CCCCC2)CCN(CCCC(=O)c2ccc(F)cc2)CC1`, the Potency entry in experiment [1], in experiment [2] and in experiment [5] was “inactive” throughout.
As for `NS(=O)(=O)c1cc(C(=O)O)cc(N2CCCC2)c1Oc1ccccc1`, the Potency entry in experiment [1] and in [5] was “inactive” each time.
As for `CC(O)Cn1cnc2c1c(=O)n(C)c(=O)n2C` (configuration not stated), the Potency entry in [1], in experiment [2] and in [4] was “inactive” in each case.
For the compound `COc1ccc(C(Cl)=C(c2ccc(OC)cc2)c2ccc(OC)cc2)cc1`, the Potency result in experiment [1], in experiment [6] and in [5] was “inactive” throughout. Further, the result in [7] and in [8] was inactive. For the same compound, the Potency in [9] is 7.84 µM (active) and 2.31 µM (active).
Consider `Nc1ccc(S(=O)(=O)Nc2cnc3ccccc3n2)cc1`, for which the Potency result in experiment [1], in experiment [5] and in [4] was “inactive” throughout.
As for `NCCNC(=O)c1ccc(Cl)cn1`, the Potency entry in experiment [1], in [2] and in experiment [4] was “inactive” each time.
With `COc1ccc(C(=O)c2ccccc2O)c(O)c1`, the Potency result in experiment [1] and in experiment [5] was “inactive” throughout. Further, the compound was classed as inactive in experiment [7] and in [8]. Further, the Potency in [9] is 44.1 µM (active).
As to `C[N+]12CCC(CC1)C(OC(=O)C(O)(c1ccccc1)c1ccccc1)C2` (configuration not stated), the Potency entry in experiment [1], in experiment [5] and in experiment [4] was “inactive” each time.
As for `C=CCN1CCc2nc(N)sc2CC1`, the Potency result in experiment [1], in [2] and in experiment [4] was “inactive” throughout.
